In the supplement of paper PMC6555819 one finds PBM binding z-score data, which are given here for 40 sequences.

The first assay deals with THRa homodimer (NR concentration 90 nM). In words: PBM binding z-score (relative to random genomic background probes); higher = stronger binding; sequences stand for … in GC…GCGATTGACAGCGTAGAATGAAGG
The method, boiled down: (§1)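 Custom Agilent 4×180K protein-binding microarrays carried double-stranded probes. Their 34-nt variable regions held direct-repeat seeds, single-nucleotide variants, half-site ablations and random human genomic background sequences. Arrays were incubated 1 h with ligand-free nuclear receptor dimers in PBS pH 7.4, 2% milk, 0.02% Triton X-100, 1 mM DTT, 0.2 mg/mL BSA and 0.4 mg/ml salmon testes DNA. Antibodies against each partner (one per run) detected binding, and scanned fluorescence was regression-normalized. Binding z-scores use random background probes as reference.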
In turn, TCTAGTAGGTCAAAGGTCACACACTCGAAATGCG registered a PBM binding z-score of 2.3.
In turn, CGTCCAAGGTCACAGAGGTCAGTGAATGCCGAGT gave a PBM binding z-score of 3.95.
Regarding CCGACGGGGGCAAAGGTTACCATACTCAGTACGA, the PBM binding z-score was 1.02.
The same measure, in the same setting: the value for TGTCAAAGTTCAAAGGTGACGTAAGTATCCACAC was -0.183; that for CAAAATAGGTCACGAAAGGTCAAAGTCGAATGAC was 1.51.
Take CCGAGAAGGTTACGAGGGGGCATTCAGTGCGAAT: the PBM binding z-score came out at 0.555.
The same measure, in the same setting: then TATACAGGGTCAAAGGCCAAAGTACGAATGTCGA, with 0.785; and AATACGGGGTCACTAGGCCAGAGTAGGTACGAAT, with 2.25; and AGAACGAGGTCACGCTGAGTTGATAGCAGAGTAG, with 3.59.
Consider GCTGCGAGGTCAACTGATGGTCAGCTAAAGCTCG, for which the PBM binding z-score is 2.9.
Regarding ATATGTAGGTCAAGGGTCATTCAGGTTGGTTCGC, the PBM binding z-score amounted to 2.22.
Same read-out and setting: then CCAACTAGGTCAAAGGACAGTGAAAGGCGACGTA, with 0.765; and ATATGTAGGTTAAAGGTCATTCAGGTTGGTTCGC, with 1.97.
On the same count and under the same terms, the value for GCTTAGGGGTCAAAGGTTATAGCATGAATAGAAT was 0.683; that for CAAACAAGGTCACGAAAGGTCAAAGTCGAATGAC was 3.65; that for TGTCAAAGGTCAAAGGTAACGTAAGTATCCACAC was 0.695.
On the same count and under the same terms, the value for CTATGTAGGTTAAGGGAGTCATTCAGTTTGAAAG was -0.282.
CGTCAAAGGTCAGCAGGTCAGTGAAAGCGACGTG came in with a PBM binding z-score of 0.878.
The sequence GCTTAAGGGTCAAAGGTTATAGCATGAATAGAAT came in with a PBM binding z-score of -0.296.
On the same count and under the same terms, the value for CAAACGAGGTCACGAAAGGTCAAAGTCGAATGAC was 4.41; that for CAAAATAGGTCACAGAGGTCAAAGTCCGTGCGTA was 2.2; that for AATACGGGGTCATCGTAGGCCAGAGTACGCACAG was 2.62.
The same measure, in the same setting: the value for GATACGGGGTCAAGGCCAGAGTACGCGTATTGAT was 2.04; that for GCTGCTAGTTCAACTGATGGTCAGCTAAAGCTCG was -0.498; that for ATCGAAAGGTCATGAGGTGAGTATACAGAAAGGC was 1.95.
On to TATACGGGGTCAAAGGCCAGAGTACGAATGTCGA, for which the PBM binding z-score was found to be 1.72.
For the sequence TGTCAAAGTTCAAAGGTTACGTAAGTATCCACAC, the PBM binding z-score is 0.193.
On the same count and under the same terms, the value for TAGCCTAGGTCATTCAGGGGCAAGTATAGAAAGC was 0.948; that for CCTCGGAGGTCAACAGGAGGTCAGAGCTGCCAGA was 1.81.
AGTCAAAGGTCATCTAGGTAACGTAAGATATGCT came in with a PBM binding z-score of 1.42.
Sequence TAGCCGAGGTCATTCAGGGGCCAGTATAGAAAGC came in with a PBM binding z-score of 2.38.
Sequence CGTCAAAGTTCAACTAAGGTCACGTAAAGCACGC gave a PBM binding z-score of 5.58.
Still for that read-out and setting: then TCTAGTTGGTCAAAGGTCACGCACTCGAAATGCG, with 2.52; and GGAACGAGGTCAAAGTTGATAGCATCTGTCGACG, with 2.61.
Same read-out and setting: the value for CGTCAAAGGTCAAAGGTCAGTGAAGAGATGACGG was 1.08.
Sequence CAAACAAGGTCACAGAGGTCAAAGTCCGTGCGTA gave a PBM binding z-score of 4.36.
ACTTACGGGTCAACGAGGTCATAGCACGCGTATA: the PBM binding z-score stood at 3.64.
The same measure, in the same setting: the value for CGTCCAAGGTCATAGGGGGTCAGTGAAGACAGAT was 4.24; that for CAAACCAGGTCAAAGGTCAAAGTCGAGCCAACCA was 2.57; that for TAGCCTAGTTCATGCGGGCCAGTATAGTGTCGGC was -0.684.

In a further assay the test system is VDR homodimer (NR concentration 270 nM). The assay is described as above. In short, it runs like this:
as §1
On to TCTAGTAGGTCAAAGGTCACACACTCGAAATGCG, for which the PBM binding z-score came to 3.32.
Consider CGTCCAAGGTCACAGAGGTCAGTGAATGCCGAGT, for which the PBM binding z-score was 6.67.
Still for that read-out and setting: the value for CCGACGGGGGCAAAGGTTACCATACTCAGTACGA was 2.92.
With TGTCAAAGTTCAAAGGTGACGTAAGTATCCACAC, the PBM binding z-score is 4.97.
The same measure, in the same setting: then CAAAATAGGTCACGAAAGGTCAAAGTCGAATGAC, with 3.8.
As to CCGAGAAGGTTACGAGGGGGCATTCAGTGCGAAT, the PBM binding z-score worked out at 3.67.
As to TATACAGGGTCAAAGGCCAAAGTACGAATGTCGA, the PBM binding z-score worked out at 3.3.
The sequence AATACGGGGTCACTAGGCCAGAGTAGGTACGAAT displayed a PBM binding z-score of 4.82.
On the same count and under the same terms, the value for AGAACGAGGTCACGCTGAGTTGATAGCAGAGTAG was 5.15.
Turning to GCTGCGAGGTCAACTGATGGTCAGCTAAAGCTCG, the PBM binding z-score was determined as 3.42.
ATATGTAGGTCAAGGGTCATTCAGGTTGGTTCGC gave a PBM binding z-score of 4.28.
In the case of CCAACTAGGTCAAAGGACAGTGAAAGGCGACGTA, the PBM binding z-score is 0.866.
ATATGTAGGTTAAAGGTCATTCAGGTTGGTTCGC yielded a PBM binding z-score of 5.11.
On to GCTTAGGGGTCAAAGGTTATAGCATGAATAGAAT, for which the PBM binding z-score turned out to be 4.44.
CAAACAAGGTCACGAAAGGTCAAAGTCGAATGAC: the PBM binding z-score worked out at 5.74.
The sequence TGTCAAAGGTCAAAGGTAACGTAAGTATCCACAC showed a PBM binding z-score of 2.81.
Still for that read-out and setting: the value for CTATGTAGGTTAAGGGAGTCATTCAGTTTGAAAG was 0.283.
On the same count and under the same terms, the value for CGTCAAAGGTCAGCAGGTCAGTGAAAGCGACGTG was 1.62; that for GCTTAAGGGTCAAAGGTTATAGCATGAATAGAAT was 2.8.
In turn, CAAACGAGGTCACGAAAGGTCAAAGTCGAATGAC returned a PBM binding z-score of 6.31.
The same measure, in the same setting: then CAAAATAGGTCACAGAGGTCAAAGTCCGTGCGTA, with 6.13; and AATACGGGGTCATCGTAGGCCAGAGTACGCACAG, with 6.13; and GATACGGGGTCAAGGCCAGAGTACGCGTATTGAT, with 4.85.
Still for that read-out and setting: then GCTGCTAGTTCAACTGATGGTCAGCTAAAGCTCG, with 0.327.
Same read-out and setting: the value for ATCGAAAGGTCATGAGGTGAGTATACAGAAAGGC was 2.68; that for TATACGGGGTCAAAGGCCAGAGTACGAATGTCGA was 5.21.
As for TGTCAAAGTTCAAAGGTTACGTAAGTATCCACAC, the PBM binding z-score turned out to be 4.2.
Consider TAGCCTAGGTCATTCAGGGGCAAGTATAGAAAGC, for which the PBM binding z-score amounted to 2.65.
CCTCGGAGGTCAACAGGAGGTCAGAGCTGCCAGA: the PBM binding z-score came out at 3.37.
The same measure, in the same setting: then AGTCAAAGGTCATCTAGGTAACGTAAGATATGCT, with 2.52.
Same read-out and setting: the value for TAGCCGAGGTCATTCAGGGGCCAGTATAGAAAGC was 5.34; that for CGTCAAAGTTCAACTAAGGTCACGTAAAGCACGC was 6.52; that for TCTAGTTGGTCAAAGGTCACGCACTCGAAATGCG was 3.12.
Turning to GGAACGAGGTCAAAGTTGATAGCATCTGTCGACG, the PBM binding z-score was found to be 4.79.
Same read-out and setting: then CGTCAAAGGTCAAAGGTCAGTGAAGAGATGACGG, with 3.49.
On the same count and under the same terms, then CAAACAAGGTCACAGAGGTCAAAGTCCGTGCGTA, with 9.97; and ACTTACGGGTCAACGAGGTCATAGCACGCGTATA, with 7.5; and CGTCCAAGGTCATAGGGGGTCAGTGAAGACAGAT, with 4.75.
On the same count and under the same terms, then CAAACCAGGTCAAAGGTCAAAGTCGAGCCAACCA, with 3.91.
TAGCCTAGTTCATGCGGGCCAGTATAGTGTCGGC registered a PBM binding z-score of 1.56.
